Laboratory results: ChEMBL document CHEMBL4513216, “Probing the Open Global Health Chemical Diversity Library for Multistage-Active Starting Points for Next-Generation Antimalarials” (ACS Infect Dis, 2020)
The whole screen tested about 69,000 compounds, of which about 8,600 (12%) showed an effect of 50% or more. Only a selection was taken, and strong results are over-represented in it overall.

system: Plasmodium berghei; assay: Screen against P. berghei liver stage (PbLuc), transformed with Luciferase, at 10uM; assay type: functional, HepG2; details: tested at 10 uM

Question: With `CC(c1ccccc1)N1CCC(NC(=O)CCc2ccsc2)CC1` (configuration not stated) as the compound, how does the INHIBITION read?
Answer: The INHIBITION was 4.22%.

Question: `COc1ccc(C(=O)NS(=O)(=O)c2cc(Cl)sc2Cl)cc1OC(F)F` was tested. Which INHIBITION did it give?
Answer: The INHIBITION was 27.7%.

Question: Which INHIBITION does the source give for `CCOCc1cccc(NC(=O)C2COCCO2)c1` (configuration not stated) here?
Answer: The INHIBITION was 59.3%.

Question: `COCCN1CCN(c2cccc(C)n2)Cc2ccc(C)nc21` was tested. Which INHIBITION did it give?
Answer: Its INHIBITION is 53.9%.

Question: `CCCc1nn(Cc2csc(C(C)C)n2)c(=O)o1` was tested. Which INHIBITION did it give?
Answer: Its INHIBITION is 29.4%.

Question: How did the INHIBITION turn out when `CC(=O)N1[C@H](Cn2cncn2)C[C@@H]2CN(c3ncc(F)cn3)CC[C@@H]21` was run?
Answer: The INHIBITION was 21.3%.

Question: For `CC(C)N1CCN(C(=O)c2[nH]nnc2Nc2ccccc2F)CC1`, which INHIBITION is on record?
Answer: The INHIBITION was 4.35%.

Question: `CCCc1nc(C)cc(NCc2ccc(S(N)(=O)=O)cc2)n1` was tested. Which INHIBITION did it give?
Answer: Its INHIBITION is 18.5%.

Question: Which INHIBITION does the source give for `CCC(CC)(CNC(=O)OC(C)(C)C)NC(=O)C1CC1` here?
Answer: Its INHIBITION is -120%.

Question: For `COc1ccc(CN2CC[C@@]3(C2)[C@H](O)CN(C)S3(=O)=O)cc1F`, which INHIBITION is on record?
Answer: Its INHIBITION is 20.7%.

Question: How did the INHIBITION turn out when `COc1cccc(CN2C[C@@H]3COC[C@]3(COc3cccnc3)C2)c1` was run?
Answer: Its INHIBITION is 67.2%.

Question: With `CS(=O)(=O)N1CCc2sc(C(=O)NCCc3ccccn3)cc21` as the compound, how does the INHIBITION read?
Answer: Its INHIBITION is -47.8%.

Question: For `CN(C)CC1(O)CCN(C(=O)Cc2ccc3c(c2)CCCC3)C1` (configuration not stated), which INHIBITION is on record?
Answer: The INHIBITION was 20.6%.

Question: How did the INHIBITION turn out when `Cc1occc1C(=O)N1CCC2(CC1)CN(Cc1nccs1)CCO2` was run?
Answer: Its INHIBITION is 30.3%.

Question: Which INHIBITION does the source give for `CC(C)c1ncc2c(n1)CN(CC(=O)Nc1ccc(Cl)cn1)CC2` here?
Answer: Its INHIBITION is 0.914%.

Question: How did the INHIBITION turn out when `CN(C)C(=O)N1C[C@H]2CC[C@@H](C1)N(Cc1nnc(C3CC3)o1)C2` was run?
Answer: Its INHIBITION is 28%.

Question: With `O=C(c1cncnc1)N1C[C@@H]2CC[C@H](Oc3cccc(F)c3)[C@@H]2C1` as the compound, how does the INHIBITION read?
Answer: The INHIBITION was 5.11%.

Question: `CCN(Cc1nc(C)no1)C(=O)C1CC(=O)N(Cc2ccccn2)C1` (configuration not stated) was tested. Which INHIBITION did it give?
Answer: The INHIBITION was -14.1%.

Question: With `CCC(=O)N1CCC2(CC1)C(=O)N(C)CCN2Cc1csc(C)n1` as the compound, how does the INHIBITION read?
Answer: Its INHIBITION is 13.6%.

Question: `COc1cccc2c1OCC(NCCCOc1cccnc1)C2` (configuration not stated) was tested. Which INHIBITION did it give?
Answer: Its INHIBITION is 14%.

Question: With `O=C(c1ccnnc1)N1CC[C@]2(C[C@H](Oc3ncccc3F)CO2)C1` as the compound, how does the INHIBITION read?
Answer: Its INHIBITION is -29.3%.

Question: How did the INHIBITION turn out when `CCOc1ncnc2c1CCN(C(=O)CN(C)C)CC2` was run?
Answer: The INHIBITION was 42.3%.

Question: With `CS(=O)(=O)c1ccc(CN2C[C@@H]3CC[C@H]2CN(c2ncccn2)C3)cc1` as the compound, how does the INHIBITION read?
Answer: Its INHIBITION is 74.1%.

Question: With `CCC(=O)N1CCC(Cc2ccccc2-c2ccncc2)(C(=O)NC)C1` (configuration not stated) as the compound, how does the INHIBITION read?
Answer: The INHIBITION was 6.32%.

Question: Which INHIBITION does the source give for `Nc1nc(CCC(=O)N2CCOC(CC3CCCCC3)C2)cs1` (configuration not stated) here?
Answer: The INHIBITION was 85.1%.

Question: How did the INHIBITION turn out when `COCC1CN(Cc2ccoc2)Cc2nn(CC3CC3)cc21` (configuration not stated) was run?
Answer: The INHIBITION was 1.9%.

Question: With `Cc1cnn(CC(C)NCc2cc(=O)n3ccccc3n2)c1` (configuration not stated) as the compound, how does the INHIBITION read?
Answer: The INHIBITION was 89.6%.

Question: Which INHIBITION does the source give for `O=C(Cc1cccc(F)c1)N1CCc2ncnc(NC3CC3)c2CC1` here?
Answer: The INHIBITION was 14%.

Question: With `Cc1cc(NC(=O)NCC2COc3ccccc3C2)no1` (configuration not stated) as the compound, how does the INHIBITION read?
Answer: The INHIBITION was 40%.

Question: With `O=C(CCCN1CCCCC1)NC(C(=O)O)c1cccc(F)c1` (configuration not stated) as the compound, how does the INHIBITION read?
Answer: The INHIBITION was -20%.

Question: With `CCc1cnc(CN(C)C2CCN(CC3CCC3)C2)o1` (configuration not stated) as the compound, how does the INHIBITION read?
Answer: The INHIBITION was -0.532%.

Question: For `CCn1c(CC2CCN(S(=O)(=O)c3cccs3)CC2)nn(C)c1=O`, which INHIBITION is on record?
Answer: Its INHIBITION is 41.5%.

Question: For `O=C(O)[C@@H]1CN(C(=O)NCC2CCCCC2)C[C@H]1c1ccccn1`, which INHIBITION is on record?
Answer: Its INHIBITION is -43.5%.

Question: Which INHIBITION does the source give for `CS(=O)(=O)c1ccc(C(=O)N2CCCC(n3cncn3)C2)o1` (configuration not stated) here?
Answer: Its INHIBITION is 21.8%.

Question: `Cc1cc(C)nc(C2CCN(C3CCCCC3)C2)n1` (configuration not stated) was tested. Which INHIBITION did it give?
Answer: The INHIBITION was -36.4%.

Question: `CC(=O)NC1Cc2ccc(S(=O)(=O)NCCNc3ccccn3)cc2C1` (configuration not stated) was tested. Which INHIBITION did it give?
Answer: Its INHIBITION is -18.8%.

Question: `CNc1ncc(-c2ccnn2C2CCN(C(C)=O)CC2)cn1` was tested. Which INHIBITION did it give?
Answer: Its INHIBITION is 42.6%.

Question: `CC(C)(C)c1cccc(OCC(=O)NS(=O)(=O)c2cccnc2)c1` was tested. Which INHIBITION did it give?
Answer: The INHIBITION was 0.1%.

Question: `CCN1CCc2[nH]cnc2C12CCN(Cc1ccc3nsnc3c1)CC2` was tested. Which INHIBITION did it give?
Answer: Its INHIBITION is 23.6%.

Question: `Cc1ccc(C(=O)N2C[C@@H]3COC[C@]3(COc3cccnc3)C2)cn1` was tested. Which INHIBITION did it give?
Answer: Its INHIBITION is 23.9%.

Question: For `Cc1ncsc1CN1C[C@@H]2COC[C@]2(CNC(=O)c2ccccc2)C1`, which INHIBITION is on record?
Answer: Its INHIBITION is -49.6%.

Question: With `CSc1ccccc1-n1ccnc1-c1cn(C2CCNCC2)nn1` as the compound, how does the INHIBITION read?
Answer: Its INHIBITION is 3.96%.

Question: `CCc1ccccc1NCc1nc2[nH]c(C)c(C)c(=O)n2n1` was tested. Which INHIBITION did it give?
Answer: Its INHIBITION is 52.5%.

Question: `Cc1cccc(CN2C[C@@H]3CN(C(=O)c4cnccn4)C[C@@H]3C2=O)n1` was tested. Which INHIBITION did it give?
Answer: The INHIBITION was 43.2%.

Question: Which INHIBITION does the source give for `O=C(Nc1ccc2c(ccn2CCN2CCOCC2)c1)c1ccccn1` here?
Answer: The INHIBITION was -4.15%.

Question: For `CC(=O)C(C)CC(=O)N(Cc1cccc(C)c1)C(C)C` (configuration not stated), which INHIBITION is on record?
Answer: The INHIBITION was 68.4%.

Question: For `CC(CNS(=O)(=O)c1cccc(Cl)c1)N1CCN(C)CC1` (configuration not stated), which INHIBITION is on record?
Answer: The INHIBITION was 46.4%.

Question: How did the INHIBITION turn out when `CN1CC(C(=O)N2CCC(Oc3ccccc3Cl)CC2)CC1=O` (configuration not stated) was run?
Answer: The INHIBITION was 35.5%.

Question: How did the INHIBITION turn out when `COc1ccc(C(=O)NCCCNc2ccc(C(F)(F)F)cn2)cc1` was run?
Answer: The INHIBITION was 34.15%.

Question: Which INHIBITION does the source give for `Cc1cccc(CN2CCC(c3nnc(-c4scnc4C)o3)CC2)c1` here?
Answer: The INHIBITION was 23.4%.

Question: Which INHIBITION does the source give for `Cc1ccoc1C(=O)N1Cc2c(CN3CCCCC3)nn(C)c2C1` here?
Answer: Its INHIBITION is 3.69%.

Question: How did the INHIBITION turn out when `O=C(CC1CC1)N1CCN(Cc2ccncc2)c2ncccc2C1` was run?
Answer: Its INHIBITION is -45.8%.

Question: Which INHIBITION does the source give for `CC(C)(C)NC(=O)CNC(=O)Nc1cc(-c2ccccc2)ns1` here?
Answer: The INHIBITION was 26%.

Question: How did the INHIBITION turn out when `CCc1cnc(N2C[C@@H]3C[C@H](C(=O)N4CCOCC4)[C@H](C2)O3)nc1` was run?
Answer: The INHIBITION was 28.5%.

Question: With `CCCOC(=O)NCCC1CN(c2cnn(C)c(=O)c2)CCO1` (configuration not stated) as the compound, how does the INHIBITION read?
Answer: Its INHIBITION is 45.3%.

Question: With `Cc1nnc(C(C)Nc2cccc(COCCOC(C)C)c2)o1` (configuration not stated) as the compound, how does the INHIBITION read?
Answer: The INHIBITION was 21.5%.

Question: For `CS(=O)(=O)c1ccc(C(=O)NCc2nc3cc(F)ccc3[nH]2)cc1`, which INHIBITION is on record?
Answer: Its INHIBITION is 52.2%.

Question: `COc1ncccc1CN1C[C@@H]2COC[C@]2(COc2cccnc2)C1` was tested. Which INHIBITION did it give?
Answer: Its INHIBITION is -2.17%.

Question: How did the INHIBITION turn out when `O=C(O)C1(Cc2cccc(-c3ccc(F)c(F)c3)c2)CCOCC1` was run?
Answer: The INHIBITION was 58.6%.

Question: Which INHIBITION does the source give for `CC1CCC(NCCNC(=O)c2cccs2)CC1` (configuration not stated) here?
Answer: The INHIBITION was 5.11%.

Question: For `O=C(C1CCOCC1)N1C[C@@H]2OCCN(CCN3CCCC3)[C@@H]2C1`, which INHIBITION is on record?
Answer: Its INHIBITION is 46.7%.

Question: How did the INHIBITION turn out when `c1coc(CN2CC[C@H]3O[C@@H](COCC4CC4)CC[C@H]32)c1` was run?
Answer: The INHIBITION was 53.9%.

Question: `Cc1nc(CN2CCCN(Cc3nc4ccccc4o3)CC2)no1` was tested. Which INHIBITION did it give?
Answer: The INHIBITION was -24.7%.

Question: With `Cc1c[nH]nc1C1CN(c2cnccn2)CCO1` (configuration not stated) as the compound, how does the INHIBITION read?
Answer: The INHIBITION was 24.05%.

Question: With `CCOCC1CN(Cc2ccco2)Cc2nccn2C1` (configuration not stated) as the compound, how does the INHIBITION read?
Answer: Its INHIBITION is 10.7%.

Question: Which INHIBITION does the source give for `Cc1nc(N2Cc3cnn(Cc4ccc(F)cc4)c3C2)no1` here?
Answer: Its INHIBITION is 12.8%.

Question: For `COC(=O)c1ccc(CCn2cnc(C#N)n2)cc1`, which INHIBITION is on record?
Answer: Its INHIBITION is 13.8%.
